According to PubChem BioAssay (EPA / NIEHS):
Inconclusive results are not listed. Activity calls are given as the source filed them. How the source made its calls: active means hit-call score of the fitted dose curve at least 0.9, where 1 is the maximum; inconclusive means response in the unintended direction; inactive means score below 0.9.

target: Nuclear receptor subfamily 1 group I member 3 (Homo sapiens) (UniProt Q14994); assay: ATG_CAR_TRANS: Attagene TRANS-FACTORIAL HepG2 Assay for human Constitutive Androstane Receptor (CAR) (AID 2282969); conditions: HepG2 Attagene TRANS-FACTORIAL CAR reporter;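 further: activators raise reporter mRNA above DMSO so AC50 marks induction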
Sequence (Q14994 whole entry, looked up): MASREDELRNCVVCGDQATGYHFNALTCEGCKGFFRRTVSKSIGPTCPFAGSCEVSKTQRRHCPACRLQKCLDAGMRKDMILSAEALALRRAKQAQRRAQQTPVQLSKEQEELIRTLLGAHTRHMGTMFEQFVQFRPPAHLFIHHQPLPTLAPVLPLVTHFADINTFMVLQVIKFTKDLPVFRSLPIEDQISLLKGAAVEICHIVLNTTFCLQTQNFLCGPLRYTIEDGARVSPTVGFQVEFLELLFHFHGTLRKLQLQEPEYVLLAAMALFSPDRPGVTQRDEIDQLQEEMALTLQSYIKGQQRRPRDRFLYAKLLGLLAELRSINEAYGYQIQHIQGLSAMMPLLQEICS
Protocol: ATG_TRANS is a cell-based, multiplexed-readout assay that uses HepG2, a human liver cell line, with measurements taken at 24 hours after chemical dosing in a 24-well plate.ATG_CAR_TRANS is one of 30 assay component(s) measured or calculated from the ATG_TRANS assay. It is designed to make measurements of mRNA induction, a form of inducible reporter, as detected with fluorescence intensity signals by Reverse transcription polymerase chain reaction (RT-PCR) and Capillary electrophoresis technology.Data from the assay component ATG_CAR_TRANS was analyzed into 1 assay endpoint. This assay endpoint, ATG_CAR_TRANS, was analyzed in the positive analysis fitting direction relative to DMSO as the negative control and baseline of activity. Using a type of inducible reporter, measures of mRNA for gain-of-signal activity can be used to understand the reporter gene at the transcription factor-level as they relate to the gene NR1I3. Furthermore, this assay endpoint can be referred to as a primary readout, because this assay has produced multiple assay endpoints where this one serves a reporter gene function. To generalize the intended target to other relatable targets, this assay endpoint is annotated to the nuclear receptor intended target family, where the subfamily is non-steroidal.
Human liver HepG2 cells are transiently transfected with multiple reporter transcription units (MRTUs) in 6-well plates using FuGene 6 reagent (Roche; 3 ml FuGene/1 mg DNA). The MRTU constructs are regulated by a cis-regulating element (promoter). […] A major difference between the CIS and TRANS system is that in CIS activities of endogenous TFs are measured, whereas the TRANS assay evaluates changes in activities of exogenous, chimeric NR-Gal4 proteins. […] At the end of 24 hour incubation, total RNA was isolated using TriZol reagent (Invitrogen). The isolated RNA is then reverse-transcribed using oligo(dT) primer and Mo-MLV reverse transcriptase (Invitrogen) with DNAse I (Ambion) treatment for 30 min. The one-tenth of the produced cDNA was amplified by PCR using Taq DNA polymerase (Invitrogen) and two reporter sequence-specific primers. The PCR products were fluorescently labeled by primer extension with 6-arboxyfluorescein (6-FAM) 5'-labeled reporter sequence-specific primer (2 min at 95 C, 20 s at 68 C and 10 min at 72 C) and these products were digested with 5U of HpaI (New England Biolabs) for 2h at 37 C. The fragments were purified using Qiaquick PCR columns (Qiagen), analyzed on an ABI 3130xL genetic analyzer (Applied Biosystems) with peak positions identified by using a set of X-rhodamine (ROX)-labeled MapMarker1000 molecular weight standards (BioVentures). The raw capillary electrophoresis data was processed using Attagraph software (Attagene).

| Structure (SMILES) | outcome |
| --- | --- |
| CCCCCCCCOS(=O)(=O)O | inactive |
| C[C@]12CC[C@@H]3c4ccc(O)cc4CC[C@H]3[C@@H]1CC[C@@H]2O | inactive |
| CCCCCCCCSCc1cc(C)c(O)c(CSCCCCCCCC)c1 | inactive |
| C=C1CC/C=C(\C)CC[C@@H]2[C@@H]1CC2(C)C | inactive |
| Cc1cc(O)c2c(c1)C(=O)c1cc(O)cc(O)c1C2=O | inactive |
| CCCCCCCCCCCCS | inactive |
| CC(=O)OCC=C(C)CCC=C(C)CCC=C(C)C | inactive |
| CC/C=C\CCOC(C)OCC (stereo not given) | inactive |
| CC1=CCC(=C(C)C)CC1 | inactive |
| O=S(=O)(O)c1cc(S(=O)(=O)O)c2c(N=Nc3ccccc3)c(O)ccc2c1 | inactive |
| CCC(C)(CCCC(C)C)OC(C)=O (stereo not given) | inactive |
| CCOC(=O)C=Cc1ccccc1 | inactive |
| C1CCCNCC1 | inactive |
| CCC(=O)OC(C)(C)C1CC=C(C)CC1 (stereo not given) | inactive |
| C=CCOC(=O)/C=C\C(=O)OCC=C | inactive |
| CCCCC1CCCCC(=O)O1 (stereo not given) | inactive |
| C=COCC1CCC(COC=C)CC1 (stereo not given) | inactive |
| CC(C)Cc1ccc(C(C)C(=O)O)cc1 (stereo not given) | inactive |
| CC(=O)Nc1cc(S(=O)(=O)O)cc2cc(S(=O)(=O)O)c(N=Nc3ccccc3)c(O)c12 | inactive |
| CCCCOCCOCCOCCO | inactive |

| Structure (SMILES) | outcome |
| --- | --- |
| CCOC(=O)COC(=O)c1ccccc1C(=O)OCC | inactive |
| O=c1cc(-c2ccc(O)cc2)oc2cc(O)cc(O)c12 | inactive |
| CCCCCCCC(=O)N(C)C | inactive |
| COc1ccc(OC)cc1 | inactive |
| O=Cc1ccccc1O | inactive |
| CC12CCC(C1)C(C)(C)C2O (stereo not given) | inactive |
| CC(=O)CC(C)(C)C1CCCCC1 | inactive |
| Cc1ccc(C(C)(C)O)cc1 | inactive |
| NC(=O)c1cnccn1 | inactive |
| CC1=CCC(C(C)C)=CC1 | inactive |
| C=CC(C)CCCC(C)(C)O (stereo not given) | inactive |
| CCNC(=S)NCC | inactive |
| CCCCN(CCCC)CCCCCCN(CCCC)CCCC | inactive |
| CCCCCCCCOC(=O)c1ccc(O)cc1 | inactive |
| CC(=O)c1ccc(O)cc1 | inactive |
| CC(=O)CCC(=O)O | inactive |
| CC(C)(C)c1cc(CCC(=O)OCCSCCOC(=O)CCc2cc(C(C)(C)C)c(O)c(C(C)(C)C)c2)cc(C(C)(C)C)c1O | inactive |
| CC(CO)c1ccccc1 (stereo not given) | inactive |
| CC(=O)c1ccc2ccccc2c1 | inactive |
| O=c1cc[nH]cc1 | inactive |
